Reference: PubChem BioAssay AID1159580 (chemical genetic matrix, 2015)
In all, about 5,500 compounds went through this assay and about 2,000 (36%) were called active. Roughly 18% stayed inconclusive and do not appear here. Rule as the data show it: active = normalized growth mostly below about 0.91 (no sharp cut-off); inconclusive = no clear call, values can overlap the other calls; inactive = mostly above about 0.92. Some of the results follow.

Experiment: chemical genetic growth profiling, strain panel (AID 1159580);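 also: tested at 20 µM; growth read once vehicle control cultures reached saturation at 30 °C; 1 = growth at the plate median or of vehicle wells; lower values mean less growth of the strain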
Conditions: growth OD

Measured: normalized growth

COC1=CC23CCCN2CCc2cc4c(cc2C3C1O)OCO4 (centres undefined)
inactive: S. cerevisiae deletion strains, locus YJL187C, strain SWE1, hits give low values 1.02 | S. cerevisiae deletion strains, locus YJR043C, strain POL32, hits give low values 0.999 | S. cerevisiae deletion strains, locus YJR066W, strain TOR1, hits give low values 0.92 | S. cerevisiae deletion strains, locus YJR075W, strain HOC1, hits give low values 1.01 | S. cerevisiae deletion strains, locus YKL009W, strain mrt4, hits give low values 1.01 | S. cerevisiae deletion strains, locus YKL068W, hits give low values 1 | S. cerevisiae deletion strains, locus YKL085W, strain MDH1 (second series), hits give low values 1.01 | S. cerevisiae deletion strains, locus YKL085W, strain MDH1, hits give low values 1.01 | S. cerevisiae deletion strains, locus YKL160W, strain elf1, hits give low values 1.02 | S. cerevisiae deletion strains, locus YKL190W, strain CNB1, hits give low values 1 | S. cerevisiae deletion strains, locus YKR001C, strain vps1, hits give low values 1.01 | S. cerevisiae deletion strains, locus YKR026C, strain gcn3, hits give low values 1.02 | S. cerevisiae deletion strains, locus YKR091W, strain srl3, hits give low values 1.02 | S. cerevisiae deletion strains, locus YLL001W, strain dnm1, hits give low values 1.02 | S. cerevisiae deletion strains, locus YLL026W, hits give low values 1.02 | S. cerevisiae deletion strains, locus YLL041C, strain sdh2, hits give low values 1.02 | S. cerevisiae deletion strains, locus YLR027C, strain aat2, hits give low values 1.01 | S. cerevisiae deletion strains, locus YLR039C, strain RIC1, hits give low values 1.04 | S. cerevisiae deletion strains, locus YLR058C, strain SHM2, hits give low values 1 | S. cerevisiae deletion strains, locus YLR102C, strain apc9, hits give low values 1 | S. cerevisiae deletion strains, locus YLR113W, strain HOG1, hits give low values 0.959 | S. cerevisiae deletion strains, locus YLR221C, strain rsa3, hits give low values 1.03 | S. cerevisiae deletion strains, locus YLR258W, strain gsy2, hits give low values 1.02 | S. cerevisiae deletion strains, locus YLR262C, strain YPT6 (second series), hits give low values 1.04 | S. cerevisiae deletion strains, locus YLR262C, strain YPT6, hits give low values 1.04 | S. cerevisiae deletion strains, locus YLR268W, strain sec22, hits give low values 1.02 | S. cerevisiae deletion strains, locus YLR320W, strain mms22, hits give low values 1.05 | S. cerevisiae deletion strains, locus YLR330W, strain CHS5, hits give low values 1 | S. cerevisiae deletion strains, locus YLR342W, strain FKS1 (second series), hits give low values 0.997 | S. cerevisiae deletion strains, locus YLR342W, strain FKS1, hits give low values 1.02 | S. cerevisiae deletion strains, locus YLR357W, strain rsc2, hits give low values 1.06 | S. cerevisiae deletion strains, locus YLR370C, strain arc18, hits give low values 1.03 | S. cerevisiae deletion strains, locus YLR371W, strain rom2, hits give low values 1.01 | S. cerevisiae deletion strains, locus YLR384C, strain iki3, hits give low values 1.02 | S. cerevisiae deletion strains, locus YLR418C, strain cdc73, hits give low values 0.992 | S. cerevisiae deletion strains, locus YML016C, strain PPZ1, hits give low values 1 | S. cerevisiae deletion strains, locus YML032C, strain rad52, hits give low values 0.98 | S. cerevisiae deletion strains, locus YML120C, strain ndi1, hits give low values 1.02 | S. cerevisiae deletion strains, locus YML124C, strain tub3, hits give low values 1 | S. cerevisiae deletion strains, locus YMR058W, strain fet3, hits give low values 1.03 | S. cerevisiae deletion strains, locus YMR078C, strain ctf18, hits give low values 1.01 | S. cerevisiae deletion strains, locus YMR125W, strain sto1, hits give low values 1.04 | S. cerevisiae deletion strains, locus YMR129W, hits give low values 1.02 | S. cerevisiae deletion strains, locus YMR205C, strain PFK2, hits give low values 1.05 | S. cerevisiae deletion strains, locus YMR223W, strain ubp8, hits give low values 1.01 | S. cerevisiae deletion strains, locus YMR231W, strain pep5, hits give low values 1.02 | S. cerevisiae deletion strains, locus YMR307W, strain GAS1, hits give low values 0.984 | S. cerevisiae deletion strains, locus YNL067W, strain RPL9B, hits give low values 0.99 | S. cerevisiae deletion strains, locus YNL071W, strain lat1, hits give low values 1.02 | S. cerevisiae deletion strains, locus YNL183C, strain NPR1, hits give low values 0.926 | S. cerevisiae deletion strains, locus YNL209W, strain ssb2, hits give low values 1.02 | S. cerevisiae deletion strains, locus YNL233W, strain BNI4, hits give low values 0.989 | S. cerevisiae deletion strains, locus YNL248C, strain rpa49, hits give low values 1.04 | S. cerevisiae deletion strains, locus YNL250W, strain rad50, hits give low values 1.01 | S. cerevisiae deletion strains, locus YNL271C, strain bni1, hits give low values 1.01 | S. cerevisiae deletion strains, locus YNL298W, strain CLA4, hits give low values 1.01 | S. cerevisiae deletion strains, locus YNL307C, strain MCK1, hits give low values 1.01 | S. cerevisiae deletion strains, locus YNL322C, strain KRE1 (second series), hits give low values 1.02 | S. cerevisiae deletion strains, locus YNR049C, strain mso1, hits give low values 1.05 | S. cerevisiae deletion strains, locus YNR052C, strain pop2, hits give low values 1 | S. cerevisiae deletion strains, locus YOL012C, strain htz1 0.879 | S. cerevisiae deletion strains, locus YOL147C, strain pex11, hits give low values 1.01 | S. cerevisiae deletion strains, locus YOR001W, strain rrp6, hits give low values 1.04 | S. cerevisiae deletion strains, locus YOR061W, strain CKA2, hits give low values 1.01 | S. cerevisiae deletion strains, locus YOR069W, strain VPS5, hits give low values 1.01 | S. cerevisiae deletion strains, locus YOR070C, strain gyp1, hits give low values 1.02 | S. cerevisiae deletion strains, locus YOR080W, strain dia2, hits give low values 1.03 | S. cerevisiae deletion strains, locus YOR083W, strain WHI5, hits give low values 1.03 | S. cerevisiae deletion strains, locus YOR106W, strain vam3, hits give low values 1.03 | S. cerevisiae deletion strains, locus YOR136W, strain idh2, hits give low values 1.01 | S. cerevisiae deletion strains, locus YOR144C, strain elg1, hits give low values 1.01 | S. cerevisiae deletion strains, locus YOR184W, strain ser1, hits give low values 0.999 | S. cerevisiae deletion strains, locus YOR231W, strain MKK1, hits give low values 0.972 | S. cerevisiae deletion strains, locus YOR265W, strain rbl2, hits give low values 1.05 | S. cerevisiae deletion strains, locus YOR270C, strain vph1, hits give low values 1.09 | S. cerevisiae deletion strains, locus YOR290C, strain snf2, hits give low values 1 | S. cerevisiae deletion strains, locus YOR316C, strain cot1, hits give low values 1.01 | S. cerevisiae deletion strains, locus YPL051W, strain arl3, hits give low values 1.02 | S. cerevisiae deletion strains, locus YPL055C, strain LGE1, hits give low values 0.999 | S. cerevisiae deletion strains, locus YPL078C, strain atp4, hits give low values 1.03 | S. cerevisiae deletion strains, locus YPL106C, strain sse1, hits give low values 1.03 | S. cerevisiae deletion strains, locus YPL240C, strain hsp82, hits give low values 1.02 | S. cerevisiae deletion strains, locus YPL256C, strain CLN2, hits give low values 0.949 | S. cerevisiae deletion strains, locus YPR119W, strain clb2, hits give low values 1 | S. cerevisiae deletion strains, locus YPR141C, strain kar3, hits give low values 1.01 | S. cerevisiae deletion strains, locus YPR163C, strain tif3, hits give low values 1.01 | S. cerevisiae deletion strains, locus YPR167C, strain met16, hits give low values 0.998 | S. cerevisiae deletion strains, strain wtn01, hits give low values 1.02 | S. cerevisiae strains, strain wild type, hits give low values 1
